Screening results from PubChem.
ATG4B inhibitor – ATG4B protease inhibitors, primary screen, biochemical, fluorescence, uHTS; ATG4B cleavage of LC3-PLA2, NBD-HPC fluorescence, 1 h; Cysteine protease ATG4B (Homo sapiens), Q9Y4P1; inhibition, % at 8.33 µM; AID 504462, 2011; actives 0.51% (n = 340,000); in the data active means inhibition above about 40%
PREPL inhibitor – PREPL enzyme inhibitors, primary screen, biochemical, fluorescence polarization. recombinant PREPL, fluorescence polarization activity-based probe. inhibition, % at 5.96 µM. actives 0.68% (n = 320,000). AID 2751, 2010; in the data active means inhibition above about 43%;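 further: 0% = enzyme with DMSO and 100% = wells lacking enzyme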
MEKK2 mut-MEK5 – MEK5 binding signal on mutant MEKK2 PB1, primary screen, biochemical, multiplex bead flow cytometry, Alexa488-MEK5. Alexa488-MEK5 binding to MEKK2 mutant. percent response, % at 10 µM. actives 0.35% (n = 290,000); in the data active means percent response above about 24%, passing the limit was not always enough
UBC13 polyUb – UBC13 polyubiquitin chain formation inhibitors, primary screen, biochemical, TR-FRET, uHTS. Ubiquitin-conjugating enzyme E2 N (Homo sapiens), P61088. inhibition, % at 20 µM. actives 0.47% (n = 330,000). AID 485273, 2010; in the data active means inhibition above about 45%, passing the limit was not always enough
Target sequence (P61088 whole entry, looked up): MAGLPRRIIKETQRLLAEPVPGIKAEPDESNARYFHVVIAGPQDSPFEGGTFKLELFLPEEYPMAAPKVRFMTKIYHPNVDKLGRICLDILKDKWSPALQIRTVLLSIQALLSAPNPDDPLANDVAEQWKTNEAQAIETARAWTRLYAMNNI
MEKK2wt PB1 HTS – modulators of MEK5 binding to wildtype MEKK2, primary screen, biochemical, multiplex bead flow cytometry, Alexa488-MEK5; Mitogen-activated protein kinase kinase kinase 2 (Homo sapiens), Q9Y2U5; Alexa488-MEK5 binding to MEKK2 WT; actives lie on both sides; binding response (% of control), % at 10 µM; actives 1.1% (n = 290,000); AID 1531, 2009; in the data active means binding response below about 67% or above about 130%
MEKK3 PB1 HTS – modulators of MEKK3-MEK5 PB1 binding, primary screen, biochemical, wildtype MEKK3, multiplex bead flow cytometry, Alexa488-MEK5; Mitogen-activated protein kinase kinase kinase 3 (Homo sapiens), Q99759; bead-based flow cytometry, Alexa488-MEK5 binding to MEKK3; actives lie on both sides; 0 = blocked by unlabeled MEK5, 100 = vehicle; binding response (% of control), % at 10 µM; actives 1.4% (n = 290,000);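 active means binding response more than 3 SD above or below the average of its plate-row segment, actives on both sides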;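 further: Alexa488 bead fluorescence after subtracting the streptavidin-only scavenger bead signal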
MEKK2wt confirm – modulators of MEK5 binding to wildtype MEKK2, confirmation, biochemical, single concentration, multiplex bead flow cytometry; actives 2.4% (n = 5,900); Alexa488-MEK5 binding to MEKK2 WT; actives lie on both sides; shares compounds with MEKK3 PB1 HTS; binding response (% of control), % at 10 µM; in the data active means binding response below about 16% or above about 210%; inactive means in between
MEKK2mut-MEK5 – mutant MEKK2 PB1-MEK5 binding signal retest – biochemical, single concentration, multiplex bead flow cytometry, confirmation | percent response, % at 10 µM | shares compounds with MEKK3 PB1 HTS | Alexa488-MEK5 binding to MEKK2 mutant | actives 2% (n = 5,900); in the data active means percent response mostly above about 71%, no sharp cut-off; inactive means mostly below about 38%;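 further: higher means compound restores mutant binding toward wildtype level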
MEKK3-MEK5 inh – MEKK3 wild-type PB1 binding to MEK5, inhibitors, confirmation, biochemical, bead multiplex flow cytometry, single concentration, wildtype. binding response (% of control), % at 10 µM. actives 1.8% (n = 5,900). shares compounds with MEKK3 PB1 HTS. Alexa488-MEK5 binding to MEKK3; stronger effect = lower value. AID 1894, 2009;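 active means binding response below 72% of control, or above a set upper limit, though filed actives all read lower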;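 further: 100% = DMSO only wells and 0% = binding blocked by excess unlabeled MEK5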
An asterisk follows results filed as active; . = not tested or not shown; [ ] = another dose, or the depositor's remark. The list is not random: actives were taken first. Their share in the collection is about 3.1%.

SMILES	ATG4B inhibitor	PREPL inhibitor	MEKK2 mut-MEK5	UBC13 polyUb	MEKK2wt PB1 HTS	MEKK3 PB1 HTS	MEKK2wt confirm	MEKK2mut-MEK5	MEKK3-MEK5 inh
COc1cc(O)ccc1C(=O)CCc1ccc(O)cc1	0	-2	1	2	102	98	.	.	.
COCCCNC(=S)NNC(=O)c1ccoc1C	-2	1	-3	8	101	74*[inhibitor]	105	1	102
CCC12CN3CCN(CC(C3)/C1=N\NC(=O)Nc1ccccc1)C2	0	1	1	-3	108	129*	103	5	103
CCN1CCc2c(C#N)c(N3CCCCC3)nc(NCc3ccccc3)c2C1	9	37	27	28	158*	105	141	13	106
CC(C)COCC1CC2(CC(C)(c3csc(N)n3)OC2=O)C(=O)O1 (stereo unspecified)	-15	.	4	.	106	107	.	.	.
O=C(Nc1ccc(N2CCOCC2)cc1)c1ccc(S(=O)(=O)NCc2ccco2)cc1	2	4	5	-15	103	105	.	.	.
CC(C)(C=O)C1=CC(=O)c2ccccc2C1=O	-5	2	1	.	105	154*	96	-2	99
OC(c1cc(-c2ccc(C(F)(F)F)cc2)nc(C(F)(F)F)c1)C1CCCCN1 (stereo unspecified)	5	-119	57*	43	165*	111	153	32	103
CC(=O)c1cccc(NC(=O)NCCc2c[nH]c3ccccc23)c1	0	1	-20	8	58	51	.	.	.
Cc1ccc(C2=NN(S(C)(=O)=O)C(c3ccc4c(c3)OCO4)C2)cc1 (stereo unspecified)	3	-40	25	-4	.	10*[inhibitor]	98	-6	96
CCCc1ccc(Oc2cn[nH]c2-c2ccc(O)c(C)c2O)cc1	29	9	3	11	105	123*	97	-9	96
N#CCN1C(=S)N=C(Nc2cccc(Cl)c2)C12CCCCC2	5	6	0	-4	100	101	.	.	.
Cc1c(Cl)cnc(NC(=O)CSc2nncs2)c1Cl	1	2	0	8	107	144*	106	7	104
CCN(CC)S(=O)(=O)c1cc(C)c(C)cc1Br	8	-5	-4	7	71*[inhibitor]	61*[inhibitor]	103	3	103
Cc1ccc(N2CC(C(=O)OCC(=O)NNC(=O)c3ccccc3)CC2=O)cc1 (stereo unspecified)	6	-7	.	-7	.	.	.	.	.
Cc1c(C(=O)N2CCCCC2)c(S(=O)(=O)NCCc2ccc(S(N)(=O)=O)cc2)c(C)n1C	-1	-4	5	-2	103	105	.	.	.
CCNC(=O)C(=O)NCc1ccncc1	-11	-4	0	3	99	97	.	.	.
CCC1(c2ccccc2)NC(=O)N(CC(=O)Nc2ccccc2C(=O)N2CCCCC2)C1=O (stereo unspecified)	0	10	.	0	.	.	.	.	.
